Our source for the outcome values is PubChem BioAssay (NCATS).

The source made the active and inactive calls. Calls follow the shape of the dose curve; as a rule, active = well fitted curve in the direction sought with a large enough effect; inconclusive = small, poorly fitted or top-dose-only effect, or effect the other way, or another doubt; inactive = no such curve, though single readings can be large or run the other way.

A short description of this experiment: qHTS for Inhibitors of Cell Surface uPA Generation: Validation Assay (AID 493164).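 Also: RAW 264.7 macrophage cells exposed to compound for 18 h.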 Conditions: mouse cells, plasminogen activation; series mostly up to 38.3 µM. The text has this: NIH Chemical Genomics Center [NCGC]
NIH Molecular Libraries Probe Centers Network [MLPCN]
Assay Submitter (PI): Thomas Bugge
The overall objective of this project is to perform a quantitative high throughput screen (qHTS) to identify novel compounds that inhibit the generation of cell surface urokinase activity. The urokinase plasminogen activator (uPA) is one of the two primary endogenous systems that mediate plasminogen activation into plasmin. Members of this system, including uPA and its receptor (uPAR), are overexpressed in several malignant tumors. This system plays a major role in adhesion, migration, invasion and metastasis of cancer cells. Small molecule inhibitors of the uPA system will serve as probes to understand the molecular mechanisms of the uPA cascade and better understanding the microenvironmental circumstances that facilitate the activation of plasminogen by uPA, and finally may provide novel candidate agents for anticancer drug therapy.
[…] […] Upon inhibition of the uPA activation cascade, the subsequent cell surface uPA activity-dependent translocation of LF into the cytoplasm is inhibited. ATP-Lite is used to measure intracellular ATP concentrations, which remain increased if LF entry into the cytoplasm is inhibited. This validation assay was performed using a small set of validation compounds.
uPA assay protocol summary:
RAW 264.7 cells were maintained in DMEM medium (Invitrogen, Carlsbad, CA) at 37C under a humidified atmosphere containing 5% CO2 and 95% air. The medium contained 10% FBS, 1 mM sodium pyruvate and 50 U/ml penicillin/streptamycin (Invitrogen, Carlsbad, CA). All compounds were screened as 7-point titration from 2.45 nM to 38.3 uM final concentration. The assay was performed in 1536-well format plate as follows:
1.Dispensing RAW 264.7 cells into 1536-well, white walled tissue culture plates at a density of 4000 cells/well (4 uL).
2.Incubation at 37 C in a 5% CO2 incubator overnight.
3.Serially diluting compounds (1:5 serial dilution; 0.0024 uM to […] final concentration) in 23 nl DMSO.
5.Incubating the compound and reagent-treated plates for 18 hours at 37 C in a 5% CO2 incubator.
6.Adding ATP-Lite (3 ul).
7.Reading plates by ViewLux with an exposure length of 5 seconds.
(qHTS replaces the single test concentration by a dilution series.)
In the case of `CC(=O)NNC(=O)N1Cc2ccccc2Oc2ccc(Cl)cc21`, the outcome was inactive. For `CNc1cc(NS(=O)(=O)c2ccc(N)cc2)nc(NC)n1` the value was “inactive”; for `CCCn1c(=O)c2[nH]c(-c3ccc(S(=O)(=O)O)cc3)nc2n(CCC)c1=O`, “inactive”.

Turning to `O=C1OC(=O)C2C3CCC(O3)C12` (stereo not given), the molecule was called inactive. Under `CCC1(O)CC2CN(CCc3c([nH]c4ccccc34)[C@@](C(=O)OC)(c3cc4c(cc3OC)N(C)C3[C@]45CCN4CC=C[C@@](CC)([C@@H](OC(C)=O)[C@]3(O)C(=O)OC)[C@H]45)C2)C1` (stereo not given in full) stands “inactive”; under `COc1ccc2c(c1)c(CC(=O)O)c(C)n2C(=O)c1ccccc1`, “inactive”; under `CCCCOc1cc(CC2CNC(=O)N2)ccc1OC` (stereo not given), “inactive”.

As for `C=CCN1CCc2c(cc(O)c(O)c2Cl)C(c2ccccc2)C1` (stereo not given), the call was inactive. For `CCn1c(=O)[nH]c2cc(Cl)c(Cl)cc21` the value was “inactive”. For `CC1C(=O)N(C)C(=O)c2nc[nH]c21` (stereo not given) the value was “inactive”; for `Nc1ncnc2c1ncn2C1CCCC1`, “inactive”.

Turning to `O=C(OCCN1CCOCC1)C1(c2ccccc2)CCCCC1`, the molecule was classed as inactive.

`N=S(=O)(O)Cc1noc2ccccc12`: the molecule was called inactive.

As for `C=CCn1c(=O)c2c(nc(-c3ccc(S(=O)(=O)O)cc3)n2C)n(C)c1=O`, the molecule was called inactive. For `CN[C@H](CC(=O)O)C(=O)O` the value was “inactive”; for `CC(C)Cn1c(=O)n(C)c(=O)c2[nH]cnc21`, “inactive”; for `C[C@@]1(C2CCCC2)Cc2cc(OCC(=O)O)c(Cl)c(Cl)c2C1=O`, “inactive”. For `NC1(C(=O)O)CCCCC1` the value was “inactive”; for `NC(Cc1cccc(-c2ccccc2CP(=O)(O)O)c1)C(=O)O` (stereo not given), “inactive”; for `C[C@@H](NCCc1ccc(O)cc1)[C@@H](O)c1ccc(O)cc1`, “inactive”. For `N[C@@H](CS(=O)O)C(=O)O` the value was “inactive”.

Consider `Nc1ccc(-c2nc3ccc(-c4nc5ccc(N)cc5[nH]4)cc3[nH]2)cc1`, for which the call was inactive. For `CN1C2CCC1CC(OC(c1ccccc1)c1ccccc1)C2` (stereo not given) the value was “inactive”; for `CC(=O)SC1CC2=CC(=O)CC[C@]2(C)C2CC[C@@]3(C)C(CC[C@@]34CCC(=O)O4)C12` (stereo not given in full), “inactive”; for `NS(=O)(=O)c1cccc2c1c([N+](=O)[O-])cc1nc(O)c(O)nc12`, “inactive”. For the molecule `NOCC(=O)O`, the call was inactive. Turning to `COc1ccc(CCn2nnnc2C2(c3ccc(C)cc3)CC2)cc1`, the molecule was classed as inactive. For `N=C(N)SCCN` the value was “inactive”. Turning to `C=CCN1CCc2c(cc(O)c(O)c2Br)[C@@H](c2ccccc2)C1`, the molecule was classed as inactive. Under `Nc1nc2c(nc(Br)n2C2OC3COP(=O)(O)O[C@@H]3C2O)c(=O)[nH]1` (stereo not given in full) stands “inactive”; under `OC[C@H]1NC[C@@H](O)[C@@H]1O`, “inactive”. Under `C=CCNc1ncnc2ccc(Br)cc12` stands “inactive”. Consider `c1ccc2c(c1)CC(N1CCN(c3cccc4c3OCCO4)CC1)C2`, for which the result was inactive.

With `NC(=O)c1ccccc1`, the molecule was called inactive.

For `CC(=O)NCCc1c[nH]c2ccc(O)cc12`, the outcome was inactive. Take `c1ccc(CN2CCC3(CCCc4ccccc43)CC2)cc1`: the outcome was inactive. For `NC1CONC1=O` (stereo not given) the value was “inactive”. For `O=C(O)C1CCCNC1` (stereo not given) the value was “inactive”. Consider `Cc1cccc(C2CN(C)CCc3c2cc(O)c(O)c3Cl)c1` (stereo not given), for which the result was inactive.

In the case of `Cc1cccc(C)c1OCC(N)C(C)C` (stereo not given), the outcome was inactive.
